Assay outcomes: PubChem, National Center for Advancing Translational Sciences (NCATS)
HT1080-NT tox: kills 2HG-producing HT-1080-NT fibrosarcoma cells | AID 686970 | hit rate 1.6% among 360,000 | HT-1080-NT fibrosarcoma viability, CellTiter-Glo ATP luminescence, 48 h | Potency, µM (highest dose often 46.1 µM), for inactives: at the highest dose activity, negative = less viability, actives largely listed as cytotoxic;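 also: NT is the 2HG producing partner of a matched IDH1 knockdown line; 0% = DMSO-treated cells and -100% = media-only wells without cells; nearly all actives have a fitted effect of over 55% in size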
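Viability by CellTiter-Glo luminescence after 48 h compound exposure at 37C of HT-1080-NT cells (750/well, RPMI, 5% FBS). % activity scaled between DMSO wells and medium-only wells, then curve-fitted and categorized by curve class.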
MCF10A rereplic: DNA re-replication induction in MCF 10a cells; MCF 10A DNA re-replication, Hoechst nuclear intensity, 48 h; Potency, µM (series often up to 46.1 µM), inactives show at the highest dose activity, positive = re-replication, most hits filed as activators; hit rate 2.9% among 350,000; also: % of control where 0% means no effect; nearly all actives have a fitted effect of over 50% in size
SW480 rerep: DNA re-replication induction in SW480 cells | hit rate 1.8% among 340,000 | SW480 DNA re-replication, Hoechst DNA content imaging, 48 h | Potency, µM (doses to about 46.1 µM), without a hit: top-dose re-replication activation, hits mostly activators; also: % of control where 0% means no effect; nearly all actives have a fitted effect of over 55% in size
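Cells (250 per well) received 23 nL compound or DMSO by pin tool and were kept 48 hr at 37 C, 5% CO2. Nuclei were then stained with Hoechst for 40 min and scanned for DNA content.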
KB-V1 cytotox: kills drug-selected multidrug resistant KB-V1 cells; KB-V1 MDR cells viability, CellTiter-Glo, 72 h; Potency, µM (doses to about 46.1 µM), most hits filed as cytotoxic; hit rate 3.4% among 400,000; AID 1347076; also: % is scaled to controls: 0 for no effect and ±100 for the full control effect; nearly all actives have a fitted effect of over 60% in size
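KB-V1 cells (P-gp-expressing MDR subline of KB-3-1) in phenol-red-free DMEM with 10% FBS were exposed to library compounds over a concentration series for 72 h at 37 degrees C. Viability read by CellTiter-Glo luminescence; concentration-effect curves fitted after normalization.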
KB-3-1 tox: kills parental KB-3-1 adenocarcinoma cells; hit rate 1.4% among 400,000; AID 1347075; Potency, µM (highest dose often 46.1 µM), hits mostly cytotoxic; KB-3-1 viability, CellTiter-Glo ATP luminescence, 72 h; also: % is scaled to controls: 0 for no effect and ±100 for the full control effect; nearly all actives have a fitted effect of over 60% in size
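Luminescent ATP read-out (CellTiter-Glo) measures survival of drug-naive KB-3-1 cells after 72 h compound exposure at 37 °C. Titration series was screened from lowest to highest concentration, with DMSO vehicle plates as background controls.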
HT1080 IDH1KD tx: HT-1080 IDH1 knockdown cell toxicity (counter line). hit rate 2% among 360,000. HT-1080 IDH1 knockdown viability, ATP luminescence, 48 h. Potency, µM (titrated, usually from 46.1 µM), inactives show at the highest dose activity, negative = toxicity, usual class: cytotoxic. AID 686971;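 also: 0% = DMSO wells and -100% = cell-free medium wells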
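Assay cells: HT-1080 with IDH1 knockdown, 750 per well, RPMI/5% FBS. Exposure: 48 h at 37 °C following 2 h pre-incubation. Read: CellTiter-Glo luminescence; fitted concentration-response, curve class assigned.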
Active calls of the source: *; i = inactive; u = inconclusive; x = no result given; ! = not active in a repeat; [ ] = another dose, or the depositor's remark. Only some compounds are listed: those with a hit (about 7.9% of all), similar ones and a draw of the others. Calls follow the shape of the dose curve; as a rule, active = well fitted curve in the direction sought with a large enough effect; inconclusive = small, poorly fitted or top-dose-only effect, or another doubt; inactive = no such curve, though single readings can be large; an effect the other way counts as inactive or inconclusive. Potency is read from the fitted curve at half-maximal effect.

SMILES	HT1080-NT tox	MCF10A rereplic	SW480 rerep	KB-V1 cytotox	KB-3-1 tox	HT1080 IDH1KD tx
CCOc1nc2c(c(=O)n(C)c(=O)n2C)n1Cc1ccccc1Cl	2.5%	-5.1%	-4.0%	4.11µM*	u	-3.8%
COc1cc(C(=O)Nc2sc3c(c2C#N)CCN(C(C)=O)C3)cc(OC)c1OC	-16.7%	11.1%	0.2%	i	u	-7.3%
CCCCN(CC)CCNC(=S)Nc1ccc2nc(N3CCN(C)CC3)cc(C)c2c1	25.9µM*	28.2%	u	i	u	u
COc1cc(CN(C(=O)c2ccco2)c2ccc(C)cc2)ccc1O	-1.7%	-4.9%	-1.2%	13µM*	i	-10.2%
Cc1cc(OCc2cc(C(=O)N(C)C3CCOC3)no2)cc(C)c1Cl (stereo unspecified)	-5.1%	2.31µM*	14.5%	u	u	-18.9%
O=C(Nc1cccc(Oc2ccccc2)c1)C1Cc2c(-c3ccc4c(c3)OCO4)ccnc2O1 (stereo unspecified)	u	x	x	i	i	u
CCOC(=O)c1ccc(-n2c(C)ccc2C)cc1	-3.4%	10.4%	2.7%	i	i	1.5%
COc1ccc(Br)cc1/C=N/Nc1ccccn1	-6.0%	23.1µM*	u	i	i	-9.1%
CCCCOC(=O)CSC1=C(C#N)C(c2ccc3c(c2)OCO3)CC(=O)N1 (stereo unspecified)	-1.3%	0.6%	-3.0%	i	i	2.1%
COC(=O)c1cc(C(=O)N2CCN(C(=O)c3ccco3)CC2)cc([N+](=O)[O-])c1	-5.1%	2.0%	2.0%	i	i	-4.0%
COc1ccc(CNC(=O)CN2C(=O)NC3(CCCCCC3)C2=O)cc1	4.6%	4.9%	-6.7%	i	i	-0.9%
CC1CC(C)CN(c2ccc(-n3cnnn3)cc2[N+](=O)[O-])C1 (stereo unspecified)	-5.5%	-2.4%	1.7%	u	5.17µM*	-9.0%
CC(=O)Nc1ccc(/C=C(\C#N)C(=O)NC2CCCCC2C)cc1 (stereo unspecified)	-4.2%	u	3.5%	u	i	-12.0%
COc1ccc(C(=O)Nc2sc3c(c2C#N)CCN(C(C)=O)C3)cc1	8.2µM*	23.1µM*	23.1µM*	u	8.2µM*	5.8µM*
CC1CCN(S(=O)(=O)c2ccc(N=NC3=C(O)CC(C)(C)CC3=O)cc2)CC1	18.1%	2.4%	u	i	i	19.9%
O=C(/C=C/c1ccccc1)Nc1cccc(S(=O)(=O)Nc2ccccc2F)c1	2.2%	u	10.5%	9.2µM*!	i	-13.4%
Clc1ccc(COn2c(-c3ccc(Cl)cc3)nc3ccccc32)cc1	-5.1%	16.4µM*	u	18.4µM*	i	8.5%
COC(=O)/C=c1/s/c(=C(/C#N)C(=O)N2CCCCC2)n(-c2ccccc2)c1=O	6.0%	13.4%	0.326µM*	i	i	-16.2%
Cc1ccc(C)c(NC(=O)C(=O)NCc2ccccn2)c1	25.1%	0.0%	u	i	i	23.9%
COc1ccc(CN([C@H](CO)CC(C)C)S(=O)(=O)N(Cc2ccccc2)[C@H](CO)CC(C)C)cc1	16.4µM*	267.4%	-17.0%	16.4µM*!	u	6.51µM*
Cc1ccc(-c2nnc(NC(=O)CCS(=O)(=O)c3ccc(F)cc3)o2)c(C)c1	-14.1%	8.2µM*	1.2%	i	i	-8.2%
Cc1cccc(-n2c(C)nc3sccc3c2=O)c1	-8.1%	0.1%	-8.7%	i	i	3.4%
Cc1cc(N2CCN(C)CC2)nc2ccc(NC(=S)N3CCN(c4cccc(Cl)c4)CC3)cc12	-0.9%	7.31µM*	9.2µM*	i	i	-9.2%
COc1ccc(-c2nc3ccccc3nc2-c2ccccc2)cc1	7.3%	9.7%	-20.5%	i	i	-1.2%
CCC(Cc1ccccc1)NS(=O)(=O)c1c(C)nc2scc(C)n2c1=O (stereo unspecified)	-0.2%	0.2%	-2.4%	i	i	9.5%
O=C(Nc1cc([N+](=O)[O-])ccc1F)c1ccc2ccccc2c1	6.9%	-2.6%	u	i	i	-1.7%
Cc1c2c(nc3nc4ccccc4n13)CC(C)(C)CC2=O	6.8%	3.0%	-12.0%	14.6µM*	i	1.5%
c1cncc(-c2nnc(-c3cccnc3)nn2)c1	u	u	u	u	i	u
